We go through 42 compounds from ChEMBL document CHEMBL4888484, “Replenishing the malaria drug discovery pipeline: Screening and hit evaluation of the MMV Hit Generation Library 1 (HGL1) against asexual blood stage Plasmodium falciparum ,using a nano luciferase reporter read-out” (2022).

The % Inhibition is the drop in the measured response relative to a control, in per cent.

Screen size: about 150,000 compounds; about 540 (0.36%) showed an effect of 50% or more. The sample holds strong results, similar compounds and a random draw of the others, so the mix is not that of the screen.

The assay relates to Plasmodium falciparum. Description: Primary screen in NF54 nanoGlo assay, in single point, at 2uM, 72h; a lower Z score goes with more inhibition. It is filed as functional, Erythrocyte. Particulars: timepoint 72 hour.
Consider `CCn1ncnc1CNC1CC(c2ccc(Br)cc2)C1` (centres undefined), for which the “% Inhibition” value is on record as -13% and the Z score is 1.96.
As to `C[C@H]1C(=O)N(C)C[C@@H](COc2ccccc2)N1C(=O)C1CCOCC1`, the “% Inhibition” value is given as -7% and the Z score stood at 0.87.
`S=c1cc(-c2ccccc2)n(Cc2ccco2)c2c1CCCC2`: the “% Inhibition” value was determined as 54% and the Z score is recorded as -6.88.
As for `Cc1cccnc1[C@H](C)NC(=O)CNC(=O)N(C)C`, the “% Inhibition” value is on record as -9% and the Z score was 1.68.
`Cc1ccc(-c2ccc(C(=O)Nc3cccnc3)o2)cc1Cl`: the “% Inhibition” value was -2% and the Z score is listed as 0.25.
Taken in the same sequence, the figures for `CN1CCC[C@@H]1CCNC1CCN(c2ccc3c(c2)CCC3)CC1` were 21% and -2.96.
In the case of `Nc1c2c(-c3ccc(F)cc3)nc(NCCN3CCCCC3)nc2nn1-c1ccc(Cl)cc1`, the “% Inhibition” value is recorded as -19% and the Z score is 1.69.
Taken in the same sequence, the figures for `Oc1ccccc1-c1cnc(C(F)(F)F)s1` were 93% and -17.09.
Taken in the same sequence, the figures for `Cc1c(C(=O)NC2CC2)cc(-c2ccccc2)n1C` were 55% and 0.53.
As to `Cc1nc(N)nc(C(F)(F)F)c1Br`, the “% Inhibition” value is recorded as -1% and the Z score came out at 0.16.
The like results for `Cc1cc(-c2c(C)sc(C)c2S(=O)(=O)N2CCOCC2)on1` were, in that order, -8% and 1.45.
For the compound `NC(=O)[C@@H]1CCCCN1C(=O)c1ccnc(-n2cccn2)c1`, the “% Inhibition” value worked out at 12% and the Z score was -1.33.
For the compound `Cc1ccc(S(=O)(=O)c2c(NS(=O)(=O)c3ccc(F)cc3)n(C[C@H]3CCCO3)c3nc4ccccc4nc23)cc1`, the “% Inhibition” value was 6% and the Z score worked out at -0.71.
As for `COc1cccc(NC(=O)Nc2ccc3c(c2)CN(CCc2ccc(OC)c(OC)c2)C(=O)[C@H](C)O3)c1`, the “% Inhibition” value is 0% and the Z score came out at -0.08.
With `Cc1nc(C(=O)NC[C@@]23CCC[C@@H]2OCC3)c(-c2ccccc2)o1`, the “% Inhibition” value is given as 0% and the Z score worked out at -0.01.
On to `CCN1C[C@H](Nc2ncnc3sc(C)cc23)[C@@H](OC)C1`, for which the “% Inhibition” value is -9% and the Z score is given as 1.14.
Take `c1ccc2c(N3CCCC3)nc(N3CCN(C4CCCCC4)CC3)nc2c1`: the “% Inhibition” value is on record as -5% and the Z score is reported as 0.7.
Turning to `O=C(CCc1cn(-c2ccccc2)nc1-c1ccc2c(c1)OCO2)NC[C@H]1CCCO1`, the “% Inhibition” value is recorded as 0% and the Z score was 0.04.
For the compound `O=C(O)C1(NCc2cc(-c3ccc(Cl)cc3)no2)CCCC1`, the “% Inhibition” value is given as 11% and the Z score amounted to -1.27.
As for `CC1(C)CCC(Nc2ccc(C(N)=O)nn2)CC1`, the “% Inhibition” value came to 77% and the Z score is given as -11.08.
Taken in the same sequence, the figures for `Cc1ccc(S(=O)(=O)c2c(NS(=O)(=O)c3ccc(Cl)cc3)n(-c3cc(C)cc(C)c3)c3nc4ccccc4nc23)cc1` were -6% and 0.5.
Regarding `Cc1ccn(C2CCN(C(=O)C(C)(C)c3c[nH]cn3)CC2)n1`, the “% Inhibition” value was -6% and the Z score came out at 1.19.
With `O=C(c1cc(-c2ccccc2)n[nH]1)N1CCC(N2CCC(Oc3ccccc3F)CC2)CC1`, the “% Inhibition” value was -12% and the Z score is 1.48.
Regarding `CCC(C(=O)Nc1ccc2c(c1)CN(CCc1ccc(OC)c(OC)c1)C(=O)C(C)O2)c1ccccc1` (centres undefined), the “% Inhibition” value was determined as 91% and the Z score is listed as -17.08.
Turning to `Cc1c(-c2nn(-c3ccccc3)c(-c3cnn(C)c3C)c2Cl)cnn1C`, the “% Inhibition” value was 39% and the Z score was -4.45.
Turning to `Cc1nn(C2CCCC2)c2nc(-c3cccs3)[nH]c12`, the “% Inhibition” value was -10% and the Z score is 1.39.
Regarding `CCOC(=O)c1cn(CCc2c[nH]cn2)cc(Oc2ccccc2)c1=O`, the “% Inhibition” value is listed as 0% and the Z score stood at -0.09.
The like results for `CCC1=C(c2ccc(C)cc2)S(=O)(=O)N=C1N1CCC(C(=O)NC2CCC(C)CC2)CC1` (centres undefined) were, in that order, -12% and 1.49.
Turning to `CC(C)OCC(=O)Nc1ccn(CCCn2ccnc2)n1`, the “% Inhibition” value is -7% and the Z score is listed as 1.24.
With `COCCc1nc(C)c([C@H](C)Nc2ccc3c(c2)CCC(=O)N3)s1`, the “% Inhibition” value is -15% and the Z score is recorded as 1.74.
As to `COc1cc(C(=O)NCCNC(=O)c2cc(-c3ccccc3)nc3ccccc23)cc(OC)c1OC`, the “% Inhibition” value is on record as -11% and the Z score amounted to 1.69.
On to `Cc1cc(NC(=O)C2CCC(C3CC3)CC2)n2ncnc2n1` (centres undefined), for which the “% Inhibition” value came to -7% and the Z score is 0.83.
`Cc1nn(-c2nc3ccccc3[nH]2)c2c1[C@@H](c1c(C)sc3ccccc13)CC(=O)N2`: the “% Inhibition” value came to 4% and the Z score is -0.46.
Regarding `COc1ccc(OC)c2c(/C=C/c3c[nH]c4ccccc34)ccnc12`, the “% Inhibition” value is given as -8% and the Z score is 0.9.
In the case of `COc1ccc(C2=CN(CC(=O)c3ccc(Cl)cc3)C3=CCCCCN23)cc1`, the “% Inhibition” value was 37% and the Z score amounted to -3.83.
For `Cc1cc(NCc2csc(N(C)C)n2)nc(Nc2cccc(O)c2)n1`, the “% Inhibition” value stood at -3% and the Z score is reported as 0.61.
Turning to `CCCCN(C1CCCCCC1)S(=O)(=O)N1CCC[C@@H]1COC`, the “% Inhibition” value worked out at 3% and the Z score is listed as -0.54.
Take `O=c1nc2n(nc1-c1ccccc1)C1(CCC1)Nc1ccccc1-2`: the “% Inhibition” value is listed as 54% and the Z score is -13.48.
Turning to `CC(C(=O)Nc1nccs1)N1CCCC(c2ccn[nH]2)C1` (centres undefined), the “% Inhibition” value is reported as 50% and the Z score was -9.08.
On to `Cn1c(-c2ccccc2)cn2cc(-c3ccc(F)cc3)nc12`, for which the “% Inhibition” value is 38% and the Z score amounted to -0.19.
With `O=C(Nc1ccc(-c2onc3c2CCCC3)cc1)c1c(Cl)cc(Cl)cc1Cl`, the “% Inhibition” value is listed as -2% and the Z score was 0.3.
Regarding `Cc1ccc(-c2cc(C(=O)NC3CC3)nn2C)cc1`, the “% Inhibition” value was -10% and the Z score is listed as 1.31.
